Laboratory results from PubChem BioAssay AID1259312 (Keith Lab, Institute of Cancer Science, University of …, 2017).
The campaign covered roughly 4,500 compounds. About 200 (4.4%) were called active. The entries come from a sample that favours actives as a whole. A number with no mark means an inactive call.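 The calls were made as follows: active = cell survival measured by absorbance rises more than 2.5-fold over infected cells without compound; inactive = the rest.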

Assay: survival after telomere uncapping, modulators, primary screen, cell-based (AID 1259312);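 also: virus expresses mutant telomerase RNA that uncaps telomeres and kills cells; compound added 2 days after infection so exposure lasts 3 days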
Conditions: HCT116 + Ad-hTR-mut, MTT, 5 d; at 10 µM, hits give high values
O=C(CCCc1c[nH]c2ccccc12)NCCSc1ccccc1 showed a fold change of -1.53.
With CC1(C)CC2CC(C)(CN2S(=O)(=O)c2ccc(N)cc2)C1 (centres undefined) the fold change was -1.15.
With Cc1sc(NC(=O)Cn2cnc([N+](=O)[O-])n2)c(C(N)=O)c1C the fold change was 1.35.
Work on N#CC1=C(N)C(C#N)=c2s/c(=C/c3ccc(F)cc3)c(=O)n2C1c1ccc(F)cc1 (centres undefined) yielded a fold change of 2.25.
c1ccc2nc3c(nc2c1)[nH]c1ccccc13 showed a fold change of -1.56.
In the case of O=[N+]([O-])c1ccc(NCCO)c([N+](=O)[O-])c1, the fold change is reported as 1.74.
O=S(=O)(Nc1ccc2c(c1)OCO2)c1ccc(Cl)cc1 gave a fold change of -1.43.
Work on COc1ccc(-c2cc(=O)c3ccc(O)cc3o2)cc1 yielded a fold change of -1.7.
O=[N+]([O-])c1cccc(S(=O)(=O)Nc2ccc(I)cc2)c1 showed a fold change of 1.39.
For N#CC1=C(N)OC2=C(C(=O)CCC2)C1c1ccc2c(c1)OCO2 (centres undefined), the fold change was 1.15.
Work on FC(c1nc2ccccc2[nH]1)C(F)(F)F (centres undefined) yielded a fold change of 2.19.
COc1ccnc2cc(Cl)ccc12 gave a fold change of 1.06.
For CN1CCN(c2nc3ccccc3nc2N2CCN(C)CC2)CC1, the fold change was 2.65 (active).
O=C1C(=Cc2c[nH]c3ccccc23)C(=O)c2ccccc21 showed a fold change of -1.41.
Molecule Cc1[nH]nc2c1C1(CCOCC1)C(C#N)=C(N)O2 has a fold change of -1.27.
Molecule N#CC1=C(N)OC2=C(C(=O)CCC2)C1c1ccc(Br)s1 (centres undefined) has a fold change of -1.06.
In the case of O=c1oc(-c2cccs2)nc2cc([N+](=O)[O-])ccc12, the fold change is reported as 1.07.
For CCOC(=O)Cc1csc(N)n1, the fold change was 1.75.
Work on O=C(O)CC1CCCCO1 (centres undefined) yielded a fold change of -1.75.
COc1cccc(OC)c1-c1noc(CSc2nc3ccccc3o2)n1 showed a fold change of -1.15.
Molecule Brc1ccc(-c2csc(Nc3ccccc3)n2)cc1 has a fold change of -1.95.
With CC1=C/C(=C(\c2cc(C)c(O)cc2C)c2ccccc2S(=O)(=O)O)C(C)=CC1=O the fold change was “inactive”.
In the case of O=C(CC(C(=O)O)n1ccnc1)c1ccc(C2CCCCC2)cc1 (centres undefined), the fold change is reported as 2.74 (active).
NC(=O)c1c(NC(=O)CN2CCOCC2)sc2c1CCCC2 gave a fold change of -1.32.
For Cc1ccc(-c2nc(CSc3nccc(N)n3)cs2)cc1, the fold change was -2.25.
In the case of Cc1cc2ccc(=O)oc2cc1OC[C@@H](O)C(C)(C)O, the fold change is reported as -1.35.
Work on Cn1cc(Cl)c(C(=O)N2CCc3ccccc3C2)n1 yielded a fold change of -2.46.
In the case of O=C1Nc2ccccc2/C1=N\N1C(=O)C2C=CC=CC2C1=O (centres undefined), the fold change is reported as “inactive”.
With COc1ccc(S(=O)(=O)N2CCN(C)CC2)cc1 the fold change was -1.28.
Molecule CC(C)c1ccc(C2[C@H]3CN(C)CC=C3C(C#N)=C(N)C2(C#N)C#N)cc1 (some centres undefined) has a fold change of 2.14.
Work on CCn1c(-c2ccccc2)nn(CN2CCOCC2)c1=S yielded a fold change of 1.15.
With O=[N+]([O-])c1cc(Cl)ccc1NC1CCCCC1 the fold change was 4.77 (active).
In the case of Cc1[nH][nH]c(=O)c1C(c1ccncc1)C(C#N)C#N (centres undefined), the fold change is reported as 3.56 (active).
Molecule Cn1c(=O)n(C)c2cc(S(=O)(=O)N3CCCCC3)ccc21 has a fold change of -4.28.
Work on O=C(COc1ccc(Br)cc1)NCC1CCCO1 (centres undefined) yielded a fold change of -1.54.
O=C(Nc1nonc1NC(=O)c1ccc2c(c1)OCO2)c1ccc2c(c1)OCO2 showed a fold change of -1.22.
O=C(O)c1cc2cc3c4c(c2oc1=O)CCCN4CCC3 showed a fold change of 1.07.
Molecule Nc1nc(=S)n(-c2ccccc2)[nH]1 has a fold change of -2.51.
C=CCn1c(-c2ccc(OC)cc2)n[nH]c1=S showed a fold change of -2.14.
In the case of O=S(=O)(Nc1cc(Cl)c(Cl)cc1Cl)c1ccc(Cl)cc1, the fold change is reported as 3.01 (active).
In the case of Oc1ccc2ccccc2c1CNCCNCc1c(O)ccc2ccccc12, the fold change is reported as 3.72 (active).
Work on O=C(O)CSc1nc(SCc2ccccc2)nc2ccccc12 yielded a fold change of 1.5.
For CC(=O)N1c2ccccc2C2(C)C(C1(C)C)C2(Cl)Cl (centres undefined), the fold change was 4.16 (active).
In the case of O=S(=O)(c1ccc2c(c1)OCCO2)N1CCCCC1, the fold change is reported as -1.44.
For O=c1[nH]c(O)c(C=Nc2ccccc2Br)c(=O)[nH]1, the fold change was “inactive”.
Work on CCOC(=O)C1=C(C(=O)OCC)SC(=C2C(=S)C(C)(C)N(C)c3ccc(C)cc32)S1 yielded a fold change of -1.
In the case of c1ccc(CCn2c(-c3ccccc3)csc2=Nc2ccccc2)cc1, the fold change is reported as -2.95.
N#CC1=C(N)C(C#N)=c2s/c(=C/c3ccc(Cl)cc3Cl)c(=O)n2C1c1ccc(Cl)cc1Cl (centres undefined) gave a fold change of -1.24.
In the case of O=C(O)CCc1cn(CCC(=O)O)cn1, the fold change is reported as 3 (active).
In the case of CCOc1ccc2c(c1)-c1c(ssc1=S)C(C)(C)N2, the fold change is reported as 5.41 (active).
In the case of O=[N+]([O-])c1ccc(Cl)c(S(=O)(=O)N2CCOCC2)c1, the fold change is reported as 3.45 (active).
With N#CC1=C(N)C(C#N)(C#N)[C@@H](c2cccc(Br)c2)[C@@H]2CN(Cc3ccccc3)CC=C12 the fold change was 1.73.
For N#Cc1c(N)nc2c(c1-c1ccc(Cl)cc1Cl)CCCCC2, the fold change was 4.06 (active).
For O=S(=O)(c1ccccc1)N1CCN(C(c2ccccc2)c2ccccc2)CC1, the fold change was 3.51 (active).
Nc1nc(SCCCOc2ccccc2)n[nH]1 showed a fold change of 1.24.
Work on CCc1sc(/C=C(/C#N)C(=O)OC(C)C)cc1Br yielded a fold change of -3.71.
Work on CCC1CCCCN1S(=O)(=O)c1ccc(Cl)cc1 (centres undefined) yielded a fold change of -1.26.
Cc1nc2ccccc2nc1C gave a fold change of -2.23.
With O=S(=O)(NC1CCCCCC1)c1ccc(F)cc1 the fold change was -1.23.
CN1CC(C(=O)Nc2ccc3c4c(cccc24)CC3)CC1=O (centres undefined) showed a fold change of 1.08.
Work on C(=C/c1ccccc1)/CN1CCN(Cn2nnc3ccccc32)CC1 yielded a fold change of -1.33.
With CCOC(=O)c1ccc(C2C(C#N)=C(N)Oc3cc(C)oc(=O)c32)o1 (centres undefined) the fold change was -1.07.
Work on OC(c1ccccc1)c1nc2ccccc2[nH]1 (centres undefined) yielded a fold change of -1.08.
With Clc1ccc(Cl)c(N=Cc2cc3ccccc3nc2Cl)c1 the fold change was 1.49.
With Nc1ccc(Cn2ccnc2)cc1 the fold change was -1.06.
Molecule COC(=O)/C(C#N)=C/c1cc(C)sc1C has a fold change of 1.01.
For CC1CCCN(S(=O)(=O)c2ccc(Cl)cc2)C1 (centres undefined), the fold change was 5.69 (active).
Molecule NC(CC(=O)O)C(=O)O (centres undefined) has a fold change of 1.14.
Work on Clc1ccc(-c2nnc(SCc3ccccc3)o2)c(Cl)c1 yielded a fold change of 2.08.
With CCOC(=O)c1nonc1N the fold change was 3.82 (active).
With Cc1c(C(=O)OC(C)C)sc(NC(=O)C(F)(F)C(F)(F)C(F)(F)C(F)(F)F)c1C(=O)OC(C)C the fold change was -1.73.
In the case of Nc1ccc(S(=O)(=O)Nc2ccc(Cl)nn2)cc1, the fold change is reported as 2.5 (active).
Molecule CN1CCC2(CC1)C(C#N)=C(N)Oc1n[nH]c(C(=O)OC(C)(C)C)c12 has a fold change of -1.08.
For CCN(CC)CCCN1c2ccccc2Sc2ccc(C(F)(F)F)cc21, the fold change was 5.26 (active).
With Cc1nc2sc3c(c2c(=O)n1N)CCC3 the fold change was -1.06.
S=c1[nH]nc(Cn2cnc3ccccc32)n1-c1ccccc1 showed a fold change of 1.13.
With NCc1cc(C(F)(F)F)cc(C(F)(F)F)c1 the fold change was -1.11.
Work on COc1ccc(S(=O)(=O)NC(C)C)cc1 yielded a fold change of -1.48.
Molecule c1cnc(SCc2ccc3nsnc3c2)nc1 has a fold change of 1.11.
In the case of NNC(=O)C(=O)Nc1nccs1, the fold change is reported as -2.19.
With N#CC1=C(N)Oc2c(c3ccccc3oc2=O)C12C(=O)Nc1ccc(Br)cc12 (centres undefined) the fold change was 2.59 (active).
Molecule O=C(NC1CCCCCC1)C1CC1 has a fold change of -2.47.
Molecule c1ccc(-c2nc3ccccc3nc2-c2ccccc2)cc1 has a fold change of -1.02.
In the case of CN1CCN(Cc2cc([N+](=O)[O-])c(O)c3ncccc23)CC1, the fold change is reported as 2.98 (active).
With C#CCn1cc(/C=C2/SC(=NC)N(C)C2=O)c2ccccc21 the fold change was -1.74.
In the case of CCC1CN2CCc3cc(OC)c(OC)cc3[C@@H]2C[C@@H]1C[C@H]1NCCc2cc(OC)c(OC)cc21 (some centres undefined), the fold change is reported as -4.98.
Molecule CC1CC[C@H](C(C)C)C(O)C1 (some centres undefined) has a fold change of -1.42.
For Oc1ccc(Br)cc1C=Nc1ccc(Cl)cn1, the fold change was “inactive”.
In the case of O=C1NC(=S)S/C1=C/c1ccc(O)cc1, the fold change is reported as 3.65 (active).
Work on CNC(=S)Nc1ccccc1 yielded a fold change of -1.89.
For Cn1c(=O)oc2ccc(S(=O)(=O)Nc3ccc4c(c3)n(C)c(=O)n4C)cc21, the fold change was -1.89.
Molecule CN(C)c1ccc(N2CC(=O)SC2=NC#N)cc1 has a fold change of -2.16.
O=[N+]([O-])c1ccc2c(c1)Cc1cc([N+](=O)[O-])ccc1-2 showed a fold change of -1.19.
With O=[N+]([O-])c1ccc(N=Cc2cc(Br)cc(Br)c2O)cc1 the fold change was “active”.
Molecule N#CC1=C(N)n2c(s/c(=C\c3ccc(Cl)cc3)c2=O)=C(C#N)C1c1ccc(Cl)cc1 (centres undefined) has a fold change of -1.6.
COc1cc(OC)cc(-c2nc(N)n[nH]2)c1 showed a fold change of 1.56.
O=C(Nc1ccc(Br)cc1Br)C(Cl)Cl showed a fold change of -6.77.
With Cn1nccc1C(=O)O the fold change was 3.48 (active).
Work on CCCCc1sc(-c2c(C#N)c(N)nc3c2CCCC3)cc1[N+](=O)[O-] yielded a fold change of -2.22.
With CNS(=O)(=O)c1ccc(N)cc1 the fold change was 1.14.
Work on Cc1ccc(C)c(-c2c(C#N)c(N)nc3c2CCCCC3)c1 yielded a fold change of -1.2.
O=C1NC(=O)/C(=C/c2cc(Br)ccc2OCc2ccc(F)cc2)N1 showed a fold change of -1.15.
Molecule O=S(=O)(Nc1ccc(Cl)cc1)c1ccc(NS(=O)(=O)c2ccc3c(c2)OCCO3)cc1 has a fold change of -1.18.
With Cn1c(-c2ccc(Cl)cc2Cl)n[nH]c1=S the fold change was 2.57 (active).
Molecule O=C(CSc1nc2ccccc2nc1SCC(=O)N1CCCCC1)N1CCCCC1 has a fold change of -1.94.
Molecule O=S(=O)(NCC1CCCO1)c1ccccc1 (centres undefined) has a fold change of -1.72.
In the case of COc1cc2c(Cc3c4c5c(cc(OC)c(OC)c5c5c(OC)c(OC)ccc35)CCN4C)c3c4c(cc(OC)c(OC)c4c2cc1OC)CCN3C, the fold change is reported as -1.39.
In the case of O=C(O)CCCCCn1c(O)c(C2=c3cc(Br)ccc3=NC2=O)sc1=S, the fold change is reported as “inactive”.
Work on CCCCCCCNC(=O)c1ccco1 yielded a fold change of 1.1.
In the case of O=C1c2cccc(Cl)c2C(=O)c2cccc(Cl)c21, the fold change is reported as -1.08.
COc1cc2c(cc1OC)CC1(C2)c2ccccc2CN1C showed a fold change of -1.34.
COc1ccc(C2C=COc3n[nH]c(-c4ccccc4)c32)cc1OC (centres undefined) showed a fold change of 2.04.
In the case of COCCCN1C(=O)/C(=C/c2cccs2)SC1=S, the fold change is reported as -1.09.
With CC(C)=NNc1nccc2ccccc12 the fold change was -1.17.
